# Records with an inconclusive call do not appear. Activity calls are given as the source filed them. Rule for the calls: active = hit-call score of the fitted dose curve at least 0.9, where 1 is the maximum; inconclusive = response in the unintended direction; inactive = score below 0.9.
# How the values were obtained:
# [1] = TOX21_p53_BLA_p3_viability: Viability Assessment in the Tox21 HCT-116 p53 Agonism Beta-lactamase Assay, Phase 3 (AID 2283593);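 note: cells exposed to compound for 16 h before reading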
# Outline: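 Cellular ATP was quantified by CellTiter-Glo luminescence, read after 30 min at room temperature. Beforehand, HCT116 cells (4000/well) received compound 5 h post-seeding, 217-fold diluted from DMSO, then incubated 16 h at 37C.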
# [2] = target: Cellular tumor antigen p53 (Homo sapiens) (UniProt P04637); test: TOX21_p53_BLA_p3_ratio: Tox21 HCT-116 p53 Agonism Beta-lactamase Assay, Ratio, Phase 3 (AID 2283596)
# Chain of Cellular tumor antigen p53 (Homo sapiens) (P04637 whole entry, looked up): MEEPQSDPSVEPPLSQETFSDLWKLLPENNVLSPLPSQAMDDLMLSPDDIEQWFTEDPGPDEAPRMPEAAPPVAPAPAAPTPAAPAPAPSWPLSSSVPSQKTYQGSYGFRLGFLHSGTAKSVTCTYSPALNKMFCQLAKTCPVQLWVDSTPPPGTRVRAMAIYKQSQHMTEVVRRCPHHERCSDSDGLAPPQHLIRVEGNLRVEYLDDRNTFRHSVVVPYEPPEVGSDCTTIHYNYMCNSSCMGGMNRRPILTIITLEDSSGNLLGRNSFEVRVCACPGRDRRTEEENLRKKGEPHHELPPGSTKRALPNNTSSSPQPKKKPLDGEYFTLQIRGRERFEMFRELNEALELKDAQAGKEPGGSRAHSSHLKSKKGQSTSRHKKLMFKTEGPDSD
# Outline: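 HCT116 p53-bla cells (4000/well) given compound in DMSO (217-fold dilution) after 5 h, incubated 16 h at 37C. CCF4-AM substrate 2 h at room temperature; 460/530 nm emission ratio, gain fitted against DMSO.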
# [3] = TOX21_p53_BLA_p4_viability: Viability Assessment in the Tox21 HCT-116 p53 Agonism Beta-lactamase Assay, Phase 4 (AID 2283597);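 note: hits lower the luminescence signal meaning cytotoxicity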
# Outline: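 We seeded HCT116 p53 reporter cells at 4000/well and waited 5 h. We then added compounds in DMSO at a 217-fold dilution and incubated for 16 h. Viability was read as CellTiter-Glo luminescence after 30 min at RT.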
# [4] = target: Cellular tumor antigen p53 (Homo sapiens) (UniProt P04637); test: TOX21_p53_BLA_p5_ratio: Tox21 HCT-116 p53 Agonism Beta-lactamase Assay, Ratio, Phase 5 (AID 2283599)
# Outline: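 Beta-lactamase reporter ratio (blue 460 nm over green 530 nm, 405 nm excitation) after 2 h CCF4-AM loading, in HCT-116 cells exposed 16 h at 37 C to compounds pinned at 217-fold dilution. Increases relative to DMSO baseline scored.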
# [5] = TOX21_p53_BLA_p5_viability: Viability Assessment in the Tox21 HCT-116 p53 Agonism Beta-lactamase Assay, Phase 5 (AID 2283600)
# Outline: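 Compounds, pinned from DMSO at 217-fold dilution, were left on the cells for 16 h. The viability endpoint was ATP content measured by CellTiter-Glo luminescence, where falling signal reflects cytotoxicity.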
# [6] = target: Cellular tumor antigen p53 (Homo sapiens) (UniProt P04637); test: TOX21_p53_BLA_p4_ratio: Tox21 HCT-116 p53 Agonism Beta-lactamase Assay, Ratio, Phase 4 (AID 2283601)
# Outline: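 Signal is the blue/green (460nm/530nm) ratio of cleaved versus uncleaved CCF4-AM substrate, read after 2 h substrate loading. Cells were HCT116 carrying the p53-responsive beta-lactamase reporter, dosed 16 h at 37C, 5% CO2; CellTiter-Glo measured in parallel.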
# [7] = tested on: Thyroperoxidase (TPO), gene 54314; test: CCTE_Simmons_AUR_rTPO: CCTE's Amplex UltraRed Assay for Thyroperoxidase (TPO) Inhibition, Simmons Lab (AID 2283662);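 note: potency for loss of signal meaning inhibition of peroxidase activity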
# Outline: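 Endpoint is decreased Amplex UltraRed fluorescence after a 30-min, 37C reaction of rat thyroid microsomes with 300 uM H2O2. Eight test concentrations (5 nM–87.5 uM final) in 0.5% DMSO, three biological replicates each.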
# [8] = CCTE_Simmons_CellTiterGLO_HEK293T: Viability Assessment in CCTE's Assays for Thyroperoxidase (TPO) Inhibition, Simmons Lab (AID 2283665);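 note: cells exposed to compound for 24 h before readout; actives reduce ATP signal below DMSO vehicle meaning cytotoxicity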
# Outline: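 HEK293T cells in DMEM with 1% FBS were dosed with 8 concentrations (5 nM–87.5 uM final, 0.5% DMSO) for 24 hr at 37C; ATP content was read by CellTiter-Glo luminescence, loss-of-signal versus DMSO, three biological replicates.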
# [9] = target: Luciferin 4-monooxygenase (Photinus pyralis) (UniProt P08659); test: CCTE_Simmons_QuantiLum_inhib_2: CCTE's Firefly Luciferase Inhibition Assay, Simmons Lab (AID 2283767);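 for AC50: potency for inhibitors that lower luciferase luminescence relative to DMSO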
# Chain of Luciferin 4-monooxygenase (Photinus pyralis) (P08659 whole entry, looked up): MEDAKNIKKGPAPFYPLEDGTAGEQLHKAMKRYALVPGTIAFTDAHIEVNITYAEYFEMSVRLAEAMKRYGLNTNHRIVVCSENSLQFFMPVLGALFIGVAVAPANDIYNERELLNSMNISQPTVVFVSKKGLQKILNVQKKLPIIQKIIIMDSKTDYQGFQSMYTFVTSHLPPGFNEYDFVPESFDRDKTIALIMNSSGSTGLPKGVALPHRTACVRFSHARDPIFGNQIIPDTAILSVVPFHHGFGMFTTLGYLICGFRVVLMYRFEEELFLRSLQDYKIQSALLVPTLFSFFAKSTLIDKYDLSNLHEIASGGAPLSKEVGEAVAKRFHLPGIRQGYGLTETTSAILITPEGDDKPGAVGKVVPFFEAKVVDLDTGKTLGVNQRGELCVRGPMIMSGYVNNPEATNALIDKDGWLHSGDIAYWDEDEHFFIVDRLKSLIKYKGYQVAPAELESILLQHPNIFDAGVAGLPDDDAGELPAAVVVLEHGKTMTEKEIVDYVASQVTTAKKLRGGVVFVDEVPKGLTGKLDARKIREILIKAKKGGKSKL
# Outline: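 Recombinant firefly luciferase (5 ng/well, 200 mM potassium phosphate with 1 mg/ml BSA) was exposed to 8 concentrations from 5 nM to 87.5 uM (final, 0.5% DMSO) for 30 min at 37C in the dark. Loss of luminescence versus DMSO was read after injecting D-luciferin/ATP-analogue reagent.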
# [10] = ACEA_AR_agonist_AUC_viability: ACEA Biosciences xCELLigence Real-Time Cell Analysis on Androgen Receptor Agonism for Viability (AID 2283775)
# Outline: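 Read-out is area under the impedance curve at 80 h post-dose in 22Rv1 cells, with DMSO as baseline and signal loss taken as reduced viability. Compounds ran in duplicate from 100 uM final.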
# [11] = target: Cellular tumor antigen p53 (Homo sapiens) (UniProt P04637); test: TOX21_p53_BLA_p2_ratio: Tox21 HCT-116 p53 Agonism Beta-lactamase Assay, Ratio, Phase 2 (AID 2283592)
# Outline: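 In this cell-based reporter format, HCT116 cells were dosed with chemicals delivered from DMSO by 217-fold dilution and incubated 16 h at 37C. Emission at 460 and 530 nm after 2 h CCF4-AM loading provided the ratio, fitted upward versus DMSO.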
# [12] = STM_H9_OrnCyssISnorm_ratio: Stemina devTOX quickPredict H9 human embryonic stem cell (hESC)-based Assay for Ornithine (ORN):Cystine (CYSS) Ratio (AID 2283714)
# Outline: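 Steps: H9 hESCs in pluripotent state dosed 72h, medium plus compound renewed every 24h; conditioned medium from the final 24h deproteinized in 40% acetonitrile; ORN and CYSS quantified by UPLC-HRMS with C13 spike-ins; ratio relative to vehicle.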
# [13] = ACEA_AR_antagonist_AUC_viability: ACEA Biosciences xCELLigence Real-Time Cell Analysis on Androgen Receptor Antagonism for Viability (AID 2283776);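 note: 22Rv1 human prostate cancer cells growing on impedance electrode plates; area under impedance growth curve at 80 h after dosing as viability; hits lower the growth signal relative to DMSO meaning cytotoxicity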
# Outline: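 Viability endpoint from label-free cell-index monitoring: 22Rv1 cultures treated with an eight-point 1:4 dilution series starting at 100 uM final, AUC at 80 h fitted against DMSO.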
smiles,measurement,setting,value
C1CN(SSN2CCOCC2)CCO1,outcome,[1],inactive
same,outcome,[2],inactive
same,outcome,[3],inactive
same,outcome,[4],inactive
same,outcome,[5],inactive
same,outcome,[6],inactive
same,AC50,[7],4.25 µM (active)
same,AC50,[8],88.9 µM (active)
same,outcome,[9],inactive
same,outcome,[10],inactive
CC(=O)Nc1ccc2c(c1)Cc1cc(NC(C)=O)ccc1-2,outcome,[1],inactive
same,outcome,[2],inactive
same,outcome,[3],inactive
same,outcome,[4],inactive
CCCCCCOC(=O)C(C)CC (centres undefined),outcome,[11],inactive
same,outcome,[3],inactive
same,outcome,[6],inactive
O=C(O)c1cc2ccccc2nc1C(=O)O,outcome,[11],inactive
same,outcome,[3],inactive
same,outcome,[4],inactive
same,outcome,[6],inactive
CC(=O)OCC(=O)[C@@]12N=C(C)O[C@@H]1C[C@H]1[C@@H]3CCC4=CC(=O)C=C[C@]4(C)[C@H]3[C@@H](O)C[C@@]12C,outcome,[11],inactive
same,outcome,[3],inactive
same,outcome,[5],inactive
same,outcome,[6],inactive
C[C@]12C=CC(=O)C=C1CC[C@@H]1[C@@H]2[C@@H](O)C[C@@]2(C)[C@H]1CC[C@]2(O)C(=O)CO,outcome,[1],inactive
same,outcome,[2],inactive
same,outcome,[3],inactive
same,outcome,[4],inactive
same,outcome,[6],inactive
O=C1C=CC(=O)O1,outcome,[11],inactive
same,outcome,[4],inactive
same,outcome,[5],inactive
same,outcome,[6],inactive
O=C1CC2CC1C1CCCC21 (centres undefined),outcome,[11],inactive
same,outcome,[3],inactive
same,outcome,[4],inactive
CC(C)CCCC(C)CC=O (centres undefined),outcome,[11],inactive
same,outcome,[3],inactive
same,outcome,[4],inactive
N[C@H]1C(O)O[C@H](CO)[C@H](O)[C@@H]1O (some centres undefined),outcome,[1],inactive
same,outcome,[2],inactive
same,outcome,[3],inactive
same,outcome,[4],inactive
same,outcome,[5],inactive
same,outcome,[6],inactive
CCc1ccc2c(c1)C(=O)c1ccccc1C2=O,outcome,[1],inactive
CCC(C)C=O (centres undefined),outcome,[1],inactive
same,outcome,[2],inactive
same,outcome,[3],inactive
same,outcome,[4],inactive
same,outcome,[6],inactive
O=c1c2ccccc2nnn1CCl,outcome,[1],inactive
same,outcome,[2],inactive
same,outcome,[3],inactive
same,outcome,[4],inactive
same,outcome,[5],inactive
same,outcome,[6],inactive
Cc1cccc(N)n1,outcome,[11],inactive
same,outcome,[3],inactive
same,outcome,[4],inactive
same,outcome,[6],inactive
O=C1CCCC(=O)O1,outcome,[11],inactive
same,outcome,[3],inactive
same,outcome,[4],inactive
same,outcome,[5],inactive
same,outcome,[6],inactive
Nc1ccc(Cl)cc1Cl,outcome,[1],inactive
same,outcome,[2],inactive
same,outcome,[3],inactive
same,outcome,[4],inactive
same,outcome,[6],inactive
OC1OCCOC1O (centres undefined),outcome,[1],inactive
same,outcome,[2],inactive
same,outcome,[3],inactive
same,outcome,[4],inactive
same,outcome,[6],inactive
CCCC(=O)OCc1ccccc1,outcome,[1],inactive
same,outcome,[2],inactive
same,outcome,[5],inactive
same,outcome,[6],inactive
CC(=O)Oc1ccc(C(C)=O)cc1,outcome,[1],inactive
same,outcome,[2],inactive
same,outcome,[4],inactive
same,outcome,[5],inactive
same,outcome,[6],inactive
C=CCCCCCCCCC(=O)OCCCC,outcome,[1],inactive
same,outcome,[2],inactive
same,outcome,[4],inactive
same,outcome,[5],inactive
NNC(=O)c1cccc(C(=O)NN)c1,outcome,[2],inactive
same,outcome,[3],inactive
same,outcome,[4],inactive
same,outcome,[6],inactive
C=CCOc1c(Br)cc(Br)cc1Br,outcome,[1],inactive
same,outcome,[2],inactive
same,outcome,[4],inactive
same,outcome,[5],inactive
same,outcome,[6],inactive
O=C1CCCCCCCCCCCCCCCO1,outcome,[1],inactive
same,outcome,[2],inactive
same,outcome,[4],inactive
same,outcome,[5],inactive
same,outcome,[6],inactive
O=S(=O)(O)c1ccc2cc(O)c(S(=O)(=O)O)cc2c1,outcome,[1],inactive
same,outcome,[3],inactive
same,outcome,[4],inactive
FC(F)(F)C(=NOCC1OCCO1)c1ccc(Cl)cc1,outcome,[1],inactive
same,outcome,[2],inactive
same,outcome,[3],inactive
same,outcome,[5],inactive
same,outcome,[6],inactive
CCCCCCCCC(=O)OCC,outcome,[2],inactive
same,outcome,[3],inactive
same,outcome,[4],inactive
CCCCCC/C=C\CCCCCCCC(=O)O,AC50,[1],76.5 µM (active)
same,outcome,[2],inactive
same,outcome,[5],inactive
same,outcome,[6],inactive
NC(=O)c1ccccc1O,outcome,[1],inactive
same,outcome,[2],inactive
same,outcome,[4],inactive
same,outcome,[5],inactive
same,outcome,[6],inactive
same,outcome,[10],inactive
CC(CC=O)c1ccccc1 (centres undefined),outcome,[1],inactive
same,outcome,[2],inactive
same,outcome,[3],inactive
same,outcome,[5],inactive
COc1ccc(-c2coc3cc(O)ccc3c2=O)cc1,outcome,[1],inactive
same,outcome,[2],inactive
same,outcome,[3],inactive
same,outcome,[5],inactive
CCOC(=O)CC(C(C)=O)C(C)=O,outcome,[1],inactive
same,outcome,[2],inactive
same,outcome,[4],inactive
C=C1[C@H]2CC[C@@H]3[C@H]2C(C)(C)CCC[C@]13C,outcome,[2],inactive
same,outcome,[3],inactive
CC1=NC(C)OC1C (centres undefined),outcome,[1],inactive
same,outcome,[4],inactive
same,outcome,[5],inactive
same,outcome,[6],inactive
O=P(O)(O)Oc1ccccc1,outcome,[2],inactive
same,outcome,[3],inactive
same,outcome,[4],inactive
NC(=O)OCC(COC(N)=O)c1ccccc1,outcome,[1],inactive
same,outcome,[2],inactive
same,outcome,[4],inactive
same,outcome,[5],inactive
same,outcome,[6],inactive
COC(=O)/C=C\C(=O)O,outcome,[1],inactive
same,outcome,[4],inactive
same,outcome,[5],inactive
same,outcome,[6],inactive
CC1=CC[C@H](C(C)C)C=C1,outcome,[1],inactive
same,outcome,[3],inactive
same,outcome,[5],inactive
CCCCCCOc1cc(C)c(O)c(C)c1C,outcome,[1],inactive
same,AC50,[3],46.1 µM (active)
same,outcome,[4],inactive
same,AC50,[6],82.5 µM (active)
CCN(Cc1cccc(S(=O)(=O)O)c1)c1ccc(C(=C2C=CC(=[N+](CC)Cc3cccc(S(=O)(=O)[O-])c3)C=C2)c2ccccc2)cc1,outcome,[1],inactive
same,outcome,[3],inactive
same,outcome,[4],inactive
same,outcome,[6],inactive
CCOCC(=O)O,outcome,[2],inactive
same,outcome,[3],inactive
same,outcome,[4],inactive
CC(C)=CCCC(C)C=O (centres undefined),outcome,[1],inactive
same,outcome,[3],inactive
same,outcome,[4],inactive
same,outcome,[5],inactive
same,outcome,[6],inactive
CCOC(=O)c1ccccc1C(=C1C=C(Br)C(=O)C(Br)=C1)c1cc(Br)c(O)c(Br)c1,AC50,[2],10.4 µM (active)
same,AC50,[3],9.49 µM (active)
same,AC50,[4],15.2 µM (active)
same,outcome,[5],inactive
same,AC50,[6],8.23 µM (active)
same,AC50,[12],3.9 µM (active)
OCCN(CCO)c1ccccc1,outcome,[1],inactive
same,outcome,[4],inactive
same,outcome,[5],inactive
CCCCCCCCCCCCCCCCCC#N,outcome,[2],inactive
same,outcome,[3],inactive
same,outcome,[4],inactive
[Cl][Nd]([Cl])[Cl],outcome,[1],inactive
same,outcome,[3],inactive
same,outcome,[4],inactive
CCOC(=O)CC,outcome,[1],inactive
same,outcome,[4],inactive
same,outcome,[5],inactive
same,outcome,[6],inactive
same,outcome,[10],inactive
same,outcome,[13],inactive
O=C1OC(=O)c2cc(Oc3ccc4c(c3)C(=O)OC4=O)ccc21,outcome,[1],inactive
same,outcome,[2],inactive
same,outcome,[3],inactive
same,outcome,[5],inactive
same,outcome,[6],inactive
O=C1CCCCCN1SSN1CCCCCC1=O,outcome,[1],inactive
same,outcome,[2],inactive
same,outcome,[3],inactive
same,outcome,[5],inactive
same,outcome,[6],inactive
CCCCC(CC)COC(=O)c1ccccc1O (centres undefined),outcome,[1],inactive
same,outcome,[3],inactive
same,outcome,[5],inactive
same,outcome,[6],inactive
CCC(C)(C)C1CCCCC1OC(C)=O (centres undefined),outcome,[1],inactive
same,outcome,[2],inactive
same,outcome,[4],inactive
same,outcome,[5],inactive
same,outcome,[6],inactive
C=C(C)C(=O)OCC(C)C,outcome,[1],inactive
same,outcome,[2],inactive
same,outcome,[4],inactive
same,outcome,[6],inactive
CC(=O)c1ccc2c(c1)CCCC2,outcome,[1],inactive
same,outcome,[2],inactive
same,outcome,[6],inactive
Cc1ccc(N/N=c2\c(=O)cc/c(=N/Nc3ccc(S(=O)(=O)O)cc3)c2=O)c(C)c1,outcome,[1],inactive
same,outcome,[3],inactive
same,outcome,[4],inactive
same,outcome,[5],inactive
same,outcome,[6],inactive
same,AC50,[7],28.9 µM (active)
same,AC50,[8],76.6 µM (active)
same,AC50,[9],53.8 µM (active)
same,AC50,[13],8.3 µM (active)

# Reference: PubChem BioAssay (EPA / NIEHS)
